D2 ag-1 = agonists of human D2 dopamine receptor. P14416. activation, % at 2 µM. HEK293 T-REx D2 cells, calcium flux agonist mode. AID 485358. 0.53% of 340,000 active;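 active means activation over 3 SD above normal in the single-dose calcium agonist read, cut at about 30% in these data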; further: 0% is about no effect
Target sequence (P14416 whole entry, looked up): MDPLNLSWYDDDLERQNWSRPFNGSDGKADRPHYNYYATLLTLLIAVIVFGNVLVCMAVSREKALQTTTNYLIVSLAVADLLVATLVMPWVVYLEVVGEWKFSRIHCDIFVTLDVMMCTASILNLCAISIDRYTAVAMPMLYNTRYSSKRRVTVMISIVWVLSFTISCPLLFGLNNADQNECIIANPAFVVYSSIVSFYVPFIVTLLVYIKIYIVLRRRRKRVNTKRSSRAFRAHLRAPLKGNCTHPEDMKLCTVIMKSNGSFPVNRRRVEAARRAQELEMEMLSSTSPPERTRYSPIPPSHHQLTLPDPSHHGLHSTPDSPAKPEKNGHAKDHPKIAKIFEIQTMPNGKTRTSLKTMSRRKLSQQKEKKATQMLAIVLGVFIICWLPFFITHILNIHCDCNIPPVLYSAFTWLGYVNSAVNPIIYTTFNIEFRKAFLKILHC
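Tetracycline-induced HEK293 T-REx cells with force-coupled D2 receptor, plated overnight at 30 C, loaded with no-wash calcium dye. After a 10 s baseline, compound was pin-added and calcium flux read kinetically for 180 s; calcium rises flagged agonists.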
D2 PAM-1 = D2 dopamine receptor (human) potentiation. P14416. HEK293 T-REx D2, calcium flux, EC20 dopamine potentiation. potentiation, % at 10 µM. 0.34% of 340,000 active. AID 485347;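 active means potentiation over 3 SD above the plate norm, cut at about 30% in these data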; further: 0% is about no effect
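Primary screen. Calcium kinetics in induced HEK293 T-REx D2 cells: compound pre-addition 180 s, EC20 dopamine, 180 s more.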
D2 ag-2 = agonists of human D2 dopamine receptor (beta-arrestin); DiscoveRx PathHunter D2 beta-arrestin, luminescence, 90 min; 100% = 57 uM dopamine signal; activation, % (test concentration not listed); P14416; AID 624465; 0.084% of 360,000 active; in the data active means activation above about 40%; inconclusive means between about 15% and that limit
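DiscoveRx PathHunter D2 beta-arrestin cells (2,100/well) attached overnight, then compound-stimulated 90 min at 37 C in HBSS/10 mM HEPES/0.1% Tween-20 buffer; beta-galactosidase complementation read by luminescence after 1 h at ambient temperature. Dopamine 57 uM final (EC100) as control.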
D2 PAM-2 = human D2 receptor positive allosteric modulation; P14416; DiscoveRx D2 beta-arrestin cells, luminescence, 90 min; 100% = 57 uM dopamine signal; potentiation, % (no concentration beside the values); 0.23% of 360,000 active; in the data active means potentiation above about 50%; inconclusive means mostly about 30% to 49%
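D2 cells co-treated with compound plus 50 nM dopamine (EC20) for 90 min at 37 deg C to detect potentiation. Beta-arrestin recruitment was read as enzyme-fragment luminescence after 1 h at ambient temperature. Full response was set by 57 uM dopamine.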
D2 antagonist = antagonists of human D2 dopamine receptor | HEK293 TREx D2 cells, calcium flux, dopamine EC80 | inhibition, % at 10 µM | 2% of 340,000 active | AID 485344; in the data active means inhibition above about 30%; inactive means below that, where a call was filed; further: 0% is about no effect
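Compounds are added to dye-loaded, induced HEK293 T-REx cells coupled to calcium release via D2; after a 3 min kinetic read an EC80 dopamine stimulus is given and fluorescence is recorded for 3 more min.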
Active calls of the source: *; ? = inconclusive; nt = no result given. Sampled rows, rich in hits. Any-hit rate of the full collection: about 2.4%.

SMILES	D2 ag-1	D2 PAM-1	D2 ag-2	D2 PAM-2	D2 antagonist
CCc1ccc(-c2nc(CS(=O)CC(=O)NCCN3CCCCCC3)c(C)o2)cc1 (configuration not stated)	1	4	-3	-19	-3
OCCN1CCN(Cc2cc(Cl)c3cccnc3c2O)CC1	0	-9	1	-24	3
Cc1cccc(NC(=S)NNC(=O)CCn2cc(C)cn2)c1	0	45*	-2	-25	-7
Cc1cccc(NC(=S)NC2CC3CCC(C2)N3Cc2ccco2)c1 (configuration not stated)	0	-20	0	-28	39*
O=C(O)CC1(CC(=O)N2CCOCC2)CCCC1	0	36*	-3	2	4
O=C(C[n+]1ccccc1)Nc1cc(C(F)(F)F)ccc1Cl	-1	4	-2	-44	2
CCCOc1ccc(C2c3c(oc4ccccc4c3=O)C(=O)N2CCCN2CCOCC2)cc1 (configuration not stated)	1	-3	-2	3	36*
Cc1ccc(S(=O)(=O)NCC(=O)Nc2cccc([N+](=O)[O-])c2)cc1	-1	5	1	-9	-12
Cc1nnc(NC(=O)NC(C)N2C(=O)C3C4C=CC(C4)C3C2=O)s1 (configuration not stated)	1	-2	1	-2	5
COc1ccc(CN2CCN(C(c3ccc(F)cc3)c3ccc(F)cc3)CC2)c(OC)c1OC	nt	nt	-2	-15	nt
O=C(CN1C(=O)c2ccc([N+](=O)[O-])cc2C1=O)NCc1ccc(C(=O)O)cc1	1	0	9	51*	4
Clc1ncccc1-c1nc2ccccc2s1	-1	66*	0	-5	5
CCOC(=O)N=S(N)(=O)c1ccc(Cl)cc1 (configuration not stated)	0	31*	0	-2	-13
Brc1ccc(C2=Nc3cccc4cccc(c34)N2)o1	1	4	?	84*	-10
CN=c1scc(-c2ccccc2F)n1/N=C/c1ccc[nH]1	0	-9	-4	-10	1
CCc1ccc(CNC(=O)Cn2nc(C)n3c(cc4cc(C)ccc43)c2=O)cc1	nt	-18	nt	nt	nt
COc1cc(C)cc2oc(=O)c(CC(=O)N3CCN(C(=O)C4COc5ccccc5O4)CC3)c(C)c12 (configuration not stated)	-1	3	5	12	37*
CCN(C(=O)c1c(OC)cccc1OC)c1nnc(-c2cccnc2)s1	0	52*	1	0	-13
Cc1ccc(C)c(NC(=O)COC(=O)c2cccc3c2C(=O)c2ccccc2C3=O)c1	-1	-2	?	54*	8
N#CC1(NC(=O)COc2ccc(S(=O)(=O)N3CCCC3)cc2[N+](=O)[O-])CCCCC1	2	5	1	-7	-22
CCN(CC)c1ccc(/C=C2/C(=O)c3ccc(C(=O)O)cc3C2=O)cc1	84*	-2	-3	-32	28
O=C(Nc1cccc(F)c1)NC1CCN(Cc2ccccc2)CC1	0	-29	-3	-18	89*
Cc1c(Cl)cccc1NC(=O)Nc1ccc2snnc2c1	nt	16	nt	nt	nt
CC1(C)Cc2c(sc3c2C(=O)N(c2ccccc2)C2=NCCN23)CS1	-1	46*	-5	-22	17
O=c1c2cc(N3CCOCC3)ccc2[nH]c(=S)n1CCN1CCCC1	0	-6	-2	-12	6
SMILES	D2 ag-1	D2 PAM-1	D2 ag-2	D2 PAM-2	D2 antagonist
O=C(Nc1ccccc1-c1nnn(CC(=O)N2CCCc3ccccc32)n1)c1ccc(Cl)cc1	1	6	0	-9	47*
COc1cccc(NS(=O)(=O)c2ccc(S(=O)(=O)N3CCCC3)cc2)c1	0	17	-2	-2	-18
O=C(NC1CCN(S(=O)(=O)c2ccc(Cl)cc2)CC1)C1CCCCC1	2	-6	0	-12	-10
Cc1ccc(NC2CCCN(C(=O)c3cccnc3)C2)cc1C (configuration not stated)	0	14	3	-4	36*
COc1cccc(C(=O)Nc2cccc(OCC(=O)O)c2)c1	2	4	-3	0	34*
COc1cccc(/C=N/Nc2ccc(S(=O)(=O)O)cc2)c1O	nt	nt	0	8	nt
COc1ccc(-c2oc3ncnc(NCCCN(C)C)c3c2-c2ccc(OC)cc2)cc1	-2	-22	-3	-15	54*
COc1ccc(/C=C2\COc3ccccc3C2=O)cc1OC	0	18	1	5	-2
CC(=O)c1sc(N/N=C\c2ccc(Br)cc2)nc1C	1	10	5	13	2
COCCCN(C(=S)Nc1cccc(Cl)c1)C(C)c1ccncc1 (configuration not stated)	1	0	-1	-10	30*
COc1ccccc1COC(=O)c1cccc(S(=O)(=O)N2CCCC2)c1	0	7	-3	-28	42*
CCN1CCN(c2nc(Nc3ccc(OC)cc3)nc(N)c2[N+](=O)[O-])CC1	-1	-10	0	-22	41*
O=[N+]([O-])c1ccc(Cl)c(S(=O)(=O)N2CCCCCC2)c1	0	10	0	70*	-5
CCCCc1c(C)nc2c(-c3ccc(OC)cc3)c(C)[nH]n2c1=O	1	-17	nt	nt	nt
COc1cc(/C=C/CNC[C@H]2O[C@@H](n3ccc(=O)[nH]c3=O)[C@H](O)[C@@H]2O)ccc1O	nt	nt	-2	-2	nt
COc1ccc(C2c3c(oc4ccc(Cl)cc4c3=O)C(=O)N2CCCN(C)C)cc1OC (configuration not stated)	1	-16	nt	nt	nt
CC(C)(C)OC(=O)NCCCCCc1nnc(SCc2ccccc2)o1	-1	1	3	-11	36*
N/C(=N\OC(=O)c1ccc(F)cc1)c1ccccc1	-1	-9	?	72*	5
Cc1cccc(NC(=O)COC(=O)c2cccc3c2C(=O)c2ccccc2C3=O)c1C	0	-1	?	90*	-15
Clc1ccc(OCCOCCN2CCc3ccccc3C2)c(Cl)c1	0	-28	0	-14	64*
O=[N+]([O-])c1cc(-c2nnc(C34CC5CC(CC(C5)C3)C4)o2)cc([N+](=O)[O-])c1	-1	-1	?	145*	-6
Cc1cc(NC(=O)CCC(=O)N(Cc2ccco2)C2(C(=O)NC3CCCC3)CCCCC2C)no1 (configuration not stated)	1	14	3	-2	34*
Cc1ccc(C(=O)OCC(=O)NCc2cccc(Cl)c2)cc1S(=O)(=O)N1CCCCC1	1	1	-2	-8	-5
O=C(O)Cc1cn(-c2ccccc2)nc1-c1ccc(Cl)cc1	-1	31*	1	-16	-10
O=C(NCc1ccc(Cl)cc1)c1ccc(CNS(=O)(=O)c2ccc(F)cc2)cc1	nt	8	nt	nt	nt
COc1ccc(C(NC(=O)C2CCN(CCOc3ccc(F)cc3)CC2)c2cccs2)cc1 (configuration not stated)	nt	nt	-4	-17	nt

Screening results from PubChem.
